From PubChem BioAssay (NCI) come the findings set out here.

This is part of a sample that, as a whole, favours compounds with a hit. Of some 83,000 tested, about 20% had one in any assay.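 Results are percent growth after 48 hours of single-concentration exposure. 100 means growth as in untreated cells, lower positive values show inhibition; negative values down to -100 show cell death.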 Unmarked numbers belong to inactive results. Active and inactive are the calls of the source. The calls were made as follows: active = growth percent below 10; inactive = the rest.

In one experiment the test system is A498 renal. Description: NCI-60 one-dose screen, 48 h (100 = growth as untreated, 0 = no growth, -100 = all killed). As to conditions: 1 µM.
Turning to `CC/C(=C(/c1ccc(O)cc1)c1ccc(OCCN(C)C(=O)COCCOCCNC(=O)c2ccc3c(c2)CN([C@@H]2CCC(=O)NC2=O)C3=O)cc1)c1ccccc1`, the growth is 114%. Still for that read-out and setting: to `CC/C(=C(/c1ccc(O)cc1)c1ccc(OCCN(C)C(=O)CCOCCNC(=O)Cc2ccc3c(c2)CN([C@@H]2CCC(=O)NC2=O)C3=O)cc1)c1ccccc1` belongs 127%; to `CC/C(=C(/c1ccc(O)cc1)c1ccc(OCCN(C)C(=O)COCCOCCNC(=O)Cc2ccc3c(c2)CN([C@@H]2CCC(=O)NC2=O)C3=O)cc1)c1ccccc1`, 119%; to `CC/C(=C(\c1ccc(O)cc1)c1ccc(OCCNC)cc1)c1ccccc1`, 104%. Consider `CC/C(=C(\c1ccc(O)cc1)c1ccc(OCCN(C)C(=O)CCOCCNC(=O)c2ccc3c(c2)CN([C@@H]2CCC(=O)NC2=O)C3=O)cc1)c1ccccc1`, for which the growth is 93.3%.

For `CC/C(=C(\c1ccc(O)cc1)c1ccc(OCCN(C)C(=O)COCCNC(=O)Cc2ccc3c(c2)CN([C@@H]2CCC(=O)NC2=O)C3=O)cc1)c1ccccc1`, the growth was 117%.

The same experiment, now with this note: 10 µM.
As for `CC/C(=C(/c1ccc(O)cc1)c1ccc(OCCN(C)C(=O)COCCOCCNC(=O)c2ccc3c(c2)CN([C@@H]2CCC(=O)NC2=O)C3=O)cc1)c1ccccc1`, the growth was 110%.

Consider `CC/C(=C(/c1ccc(O)cc1)c1ccc(OCCN(C)C(=O)CCOCCNC(=O)Cc2ccc3c(c2)CN([C@@H]2CCC(=O)NC2=O)C3=O)cc1)c1ccccc1`, for which the growth was 97.7%. Take `CC/C(=C(/c1ccc(O)cc1)c1ccc(OCCN(C)C(=O)COCCOCCNC(=O)Cc2ccc3c(c2)CN([C@@H]2CCC(=O)NC2=O)C3=O)cc1)c1ccccc1`: the growth is 115%. As to `CC/C(=C(\c1ccc(O)cc1)c1ccc(OCCNC)cc1)c1ccccc1`, the growth is 91.2%. `CC/C(=C(\c1ccc(O)cc1)c1ccc(OCCN(C)C(=O)CCOCCNC(=O)c2ccc3c(c2)CN([C@@H]2CCC(=O)NC2=O)C3=O)cc1)c1ccccc1`: the growth is 89.6%. Still for that read-out and setting: under `CC/C(=C(\c1ccc(O)cc1)c1ccc(OCCN(C)C(=O)COCCNC(=O)Cc2ccc3c(c2)CN([C@@H]2CCC(=O)NC2=O)C3=O)cc1)c1ccccc1` stands 98.2%.

Staying with this experiment, now noted: 10 µM unless noted.
For the compound `O=C(Nc1ccc(S(=O)(=O)N2CCCCC2)cc1)C(Cl)Cl`, the growth was 111%. `O=C(c1ccc(Cl)cc1)C1[C@H](c2ccccc2Cl)[C@@H](c2ccccc2)NC12C(=O)Nc1ccccc12` (stereo partly drawn): the growth is -29% (active). Same read-out and setting: to `O=C(c1ccc(O)cc1)C1[C@H](c2ccc(Cl)cc2)[C@@H](c2ccccc2)NC12C(=O)Nc1ccccc12` (stereo partly drawn) belongs -2.62% (active). As to `Cc1ccc2nc(SCc3ccccc3F)n(-c3ccccc3)c(=O)c2c1`, the growth was 137%. As for `CCCCNc1ccc2c3c(cccc13)C(=O)N(NCC(O)COc1ccc3c(C)cc(=O)oc3c1)C2=O` (stereo not drawn), the growth was 89.2%. The same measure, in the same setting: to `c1n[nH]cc1-c1nc2ccc3[nH]ncc3c2c2c1CC1(CC2)COC1` belongs 38.6%.

On to `CCN1CCN(Cc2ccc(C(=O)Nc3cccc(Nc4ccc5c(OC)cccc5n4)c3)cc2C(F)(F)F)CC1`, for which the growth was -88.8% (active). Take `O=C(NN1C(=O)/C(=C/C=C/c2ccc([N+](=O)[O-])o2)SC1=S)c1ccc([N+](=O)[O-])cc1`: the growth is -95.8% (active). The same measure, in the same setting: to `C=CCn1c(O)c(N=Nc2nc(-c3cc4ccccc4oc3=O)cs2)c2ccccc21` belongs 137%; to `CCCCCCCCCCCCCCCCCC(=O)Nc1ccc(OC)cc1`, 105%; to `Cn1cc(-c2cc(N)n3nc(-c4c[nH]c5ccc(Cl)cc45)cc3n2)c2cc(Br)cnc21`, 29%. Still for that read-out and setting: under `COC(=O)c1ccc(-c2c(-c3ccccc3)c(F)c3oc(C(=O)OC)c(N)c3c2-c2ccccc2)cc1` stands 99%; under `COc1ccc(-c2nc3ccccc3n2CC(=O)N=Nc2c(O)[nH]c3ccc(Br)cc23)cc1`, 139%; under `O=C(N/N=C/c1c[nH]c2ccccc12)Nc1ccccc1Cl`, -8.24% (active). On to `COc1ccc(CCC2NCCc3c(Br)c4c(c(OC)c32)OCO4)cc1` (stereo not drawn), for which the growth is 79%. On the same count and under the same terms, to `CN(C)c1nc(NCCNS(=O)(=O)c2ccc(C(=O)/C=C/c3ccc(Cl)cc3)cc2)nc(N2CCOCC2)n1` belongs 87.6%.

Consider `COc1ccccc1NC(=O)N/N=C/c1c[nH]c2ccccc12`, for which the growth is 60.6%. Consider `O=C1/C(=C/c2cnc(-c3ccccc3)s2)SC(=S)N1Cc1ccc2c(c1)OCO2`, for which the growth is 45.2%. `N#CC1=C(c2cccs2)Nc2c(c(-c3ccccc3)nn2-c2ccccc2)C12C(=O)Nc1ccccc12` (stereo not drawn): the growth is -14.9% (active). The same measure, in the same setting: to `COc1ccc2[nH]c(=O)cc(-n3ncc(C(=O)/C=C/c4cc(OC)c(OC)c(OC)c4)c3C)c2c1` belongs 0.493% (active); to `C[C@H](NC(=O)c1ccc2c(-c3ccc(C(F)(F)F)cc3)cccc2c1)c1ccccn1`, 72.5%. Same read-out and setting: under `Cn1cc(Nc2ncnc(-c3ccc(N4CCCC4)c(C#N)c3)n2)cn1` stands 42.6%.

As to `CCCCCCCCc1cccc(CC(=O)Nc2ccc(C)cc2C(=O)O)c1`, the growth was 123% [25 µM].

As to `O=C1CCC(N2C(=O)c3cccc(NCCCCCC(=O)N4CCN(c5ccc6nc7c(nc6c5C(F)(F)F)C(=O)c5ncccc5C7=O)CC4)c3C2=O)C(=O)N1` (stereo not drawn), the growth was -80.7% (active). As to `CN1C(=O)/C(=C\C(=O)c2cc3ccccc3oc2=O)c2ccccc21`, the growth is 160%.

On to `Cc1ccc2nc(NC(=O)Nc3cccc(Cl)c3)sc2c1`, for which the growth was 144%.

In the case of `O=C1Nc2ccccc2/C1=C\c1ccc(OCC(=O)c2ccc(Br)cc2)cc1`, the growth was 100%. `COc1ccc2[nH]cc(-c3cc(N)n4nc(-c5c[nH]c6ccccc56)cc4n3)c2c1`: the growth is -0.442% (active). Still for that read-out and setting: to `Cn1cc(-c2cc(N)n3nc(-c4c[nH]c5ccc(Cl)cc45)cc3n2)c2cccnc21` belongs -79.7% (active). With `Cc1ccc(-c2cc(C(=O)N=Nc3c(O)[nH]c4ccc(F)cc34)c3ccccc3n2)cc1`, the growth is 187%. `O=C(NN1C(=O)/C(=C/C=C/c2ccc([N+](=O)[O-])o2)SC1=S)c1ccncc1`: the growth is 18.9%.
